The values that follow come from PubChem BioAssay (EPA / NIEHS).

Active and inactive are the calls of the source. How the source made its calls: active means hit-call score of the fitted dose curve at least 0.9, where 1 is the maximum; inactive means score below 0.9.

The assay in a line: ATG_NFI_CIS: Attagene CIS-FACTORIAL HepG2 Assay for human Nuclear Factor I (NFI) (AID 2282989). The following applies: HepG2 cis-regulatory reporter, NFI response element transcription; actives raise or lower the signal. How it is done: ATG_CIS is a cell-based, multiplexed-readout assay that uses HepG2, a human liver cell line, with measurements taken at 24 hours after chemical dosing in a 24-well plate.ATG_NFI_CIS is one of 52 assay component(s) measured or calculated from the ATG_CIS assay. It is designed to make measurements of mRNA induction, a form of inducible reporter, as detected with fluorescence intensity signals by Reverse transcription polymerase chain reaction (RT-PCR) and Capillary electrophoresis technology.Data from the assay component ATG_NFI_CIS was analyzed into 1 assay endpoint. This assay endpoint, ATG_NFI_CIS, was analyzed with bidirectional fitting relative to DMSO as the negative control and baseline of activity. Using a type of inducible reporter, measures of mRNA for gain or loss-of-signal activity can be used to understand the reporter gene at the transcription factor-level as they relate to the gene NFIA. Furthermore, this assay endpoint can be referred to as a primary readout, because this assay has produced multiple assay endpoints where this one serves a reporter gene function. To generalize the intended target to other relatable targets, this assay endpoint is annotated to the dna binding intended target family, where the subfamily is nuclear factor I.
Human liver HepG2 cells are transiently transfected with multiple reporter transcription units (MRTUs) in 6-well plates using FuGene 6 reagent (Roche; 3 ml FuGene/1 mg DNA). The MRTU constructs are regulated by a cis-regulating element (promoter). […] A major difference between the CIS and TRANS system is that in CIS activities of endogenous TFs are measured, whereas the TRANS assay evaluates changes in activities of exogenous, chimeric NR-Gal4 proteins. […] At the end of 24 hour incubation, total RNA was isolated using TriZol reagent (Invitrogen). The isolated RNA is then reverse-transcribed using oligo(dT) primer and Mo-MLV reverse transcriptase (Invitrogen) with DNAse I (Ambion) treatment for 30 min. The one-tenth of the produced cDNA was amplified by PCR using Taq DNA polymerase (Invitrogen) and two reporter sequence-specific primers. The PCR products were fluorescently labeled by primer extension with 6-arboxyfluorescein (6-FAM) 5'-labeled reporter sequence-specific primer (2 min at 95 C, 20 s at 68 C and 10 min at 72 C) and these products were digested with 5U of HpaI (New England Biolabs) for 2h at 37 C. The fragments were purified using Qiaquick PCR columns (Qiagen), analyzed on an ABI 3130xL genetic analyzer (Applied Biosystems) with peak positions identified by using a set of X-rhodamine (ROX)-labeled MapMarker1000 molecular weight standards (BioVentures). The raw capillary electrophoresis data was processed using Attagraph software (Attagene).
Consider `[CH3][Sn]([Cl])([Cl])[Cl]`, for which the compound was classed as inactive.
As to `C=CCc1ccc(OC(=O)Cc2ccccc2)c(OC)c1`, the compound was called inactive.
`CCOC(=O)NC(=S)Nc1ccccc1NC(=S)NC(=O)OCC`: the compound was classed as inactive.
Same read-out and setting: with `C=Cc1cccc(CCl)c1` the entry was “inactive”; with `Nc1ccc([N+](=O)[O-])cc1N`, “inactive”.
Same read-out and setting: the same measure for `CC1CCC(=O)O1` (stereo not given): “inactive”; for `CC1(C)CC(=O)CC(C)(C)N1[O]`: “inactive”.
Take `O=[N+]([O-])O.O=[N+]([O-])O.[Cd]`: the AC50 (usually the concentration giving half of the maximal activity seen) is 2.18 µM (active).
Regarding `O=c1[nH]c(Cl)c(Cl)cc1Cl`, the compound was called inactive.
For `CCOC(=O)N(C)N=O`, the compound was called inactive.
`CC(C)(c1cc(Cl)c(O)c(Cl)c1)c1cc(Cl)c(O)c(Cl)c1`: the compound was classed as inactive.
Same read-out and setting: the same measure for `SCc1ccco1`: “inactive”.
`C=CC(=O)OCCO`: the AC50 is 164 µM (active).
On to `O=P(O)(Oc1ccccc1)Oc1ccccc1`, for which the outcome was inactive.
`[Cl][Sb]([Cl])[Cl]`: the outcome was inactive.
On to `CC(C)(C)C(O)C(Oc1ccc(-c2ccccc2)cc1)n1cncn1` (stereo not given), for which the outcome was inactive.
On the same count and under the same terms, the same measure for `ClCCCCCCCl`: “inactive”; for `CC(C)(O)C#N`: “inactive”.
The same measure, in the same setting: the same measure for `CCCOC(=O)c1ccccc1C(=O)OCCC`: “inactive”; for `CCCCOP(=O)(O)OCCCC`: “inactive”.
In the case of `N#CCCCl`, the result was inactive.
On the same count and under the same terms, the same measure for `ClC1=C(Cl)[C@]2(Cl)[C@@H]3[C@@H](Cl)[C@H](Cl)C[C@@H]3[C@@]1(Cl)C2(Cl)Cl`: “inactive”.
As for `Clc1ccc(-c2ccccc2)cc1`, the AC50 is 152 µM (active).
`CNC(=N[N+](=O)[O-])NCC1CCOC1` (stereo not given): the call was inactive.
Still for that read-out and setting: with `O=CNC(N1CCN(C(NC=O)C(Cl)(Cl)Cl)CC1)C(Cl)(Cl)Cl` (stereo not given) the entry was “inactive”; with `CC1OC(C)OC(C)O1` (stereo not given), “inactive”; with `CC1(C)[C@H](C(=O)O[C@H](C#N)c2cccc(Oc3ccccc3)c2)[C@@H]1C=C(Br)Br`, “inactive”.
Same read-out and setting: with `O=[N+]([O-])c1ccc(Cl)cc1` the entry was “inactive”.
For the compound `Cc1cc(C)c(C2=C(OC(=O)CC(C)(C)C)C3(CCCC3)OC2=O)c(C)c1`, the AC50 is 145 µM (active).
Take `CCCCOC(=O)CCC(=O)OCCCC`: the call was inactive.
Still for that read-out and setting: the same measure for `CCOP(O)OCC`: “inactive”.
With `C=CC(=O)OC`, the outcome was inactive.
Still for that read-out and setting: with `[Cl-].[Cl-].[Cl-].[Yb+3]` the entry was “inactive”.
For `Oc1ccc(C2(c3ccc(O)cc3)c3ccccc3-c3ccccc32)cc1`, the AC50 was 17.6 µM (active).
On to `CC(C)[C@@H](C(=O)O[C@@H](C#N)c1cccc(Oc2ccccc2)c1)c1ccc(Cl)cc1`, for which the outcome was inactive.
The same measure, in the same setting: with `Cc1ncc(C[n+]2csc(CCO)c2C)c(N)n1` the entry was “inactive”.
Same read-out and setting: the same measure for `CCCCNP(N)(N)=S`: “inactive”; for `CC(Cc1ccc(C(C)(C)C)cc1)CN1C[C@@H](C)O[C@@H](C)C1` (stereo not given in full): “inactive”.
Take `CC(C)(C)C(=O)CCl`: the compound was classed as inactive.
For the compound `O=C(O)CCl`, the outcome was inactive.
